Hit rate of the full screen: of about 310,000 compounds, about 14,000 (4.5%) showed an effect of 50% or more. Effects have a minus sign here. The sample as a whole holds a higher share of strong results than the screen did.
target: human ether-à-go-go-related gene (hERG) potassium channel (human, UniProt Q12809); test: primary screen, population patch clamp on CHO cells stably expressing hERG; higher = less effect of the substance
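Also: peak tail current of the secondary pulse compared with the same well before compound.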

human ether-à-go-go-related gene (hERG) potassium channel, sequence (Q12809 whole entry, looked up): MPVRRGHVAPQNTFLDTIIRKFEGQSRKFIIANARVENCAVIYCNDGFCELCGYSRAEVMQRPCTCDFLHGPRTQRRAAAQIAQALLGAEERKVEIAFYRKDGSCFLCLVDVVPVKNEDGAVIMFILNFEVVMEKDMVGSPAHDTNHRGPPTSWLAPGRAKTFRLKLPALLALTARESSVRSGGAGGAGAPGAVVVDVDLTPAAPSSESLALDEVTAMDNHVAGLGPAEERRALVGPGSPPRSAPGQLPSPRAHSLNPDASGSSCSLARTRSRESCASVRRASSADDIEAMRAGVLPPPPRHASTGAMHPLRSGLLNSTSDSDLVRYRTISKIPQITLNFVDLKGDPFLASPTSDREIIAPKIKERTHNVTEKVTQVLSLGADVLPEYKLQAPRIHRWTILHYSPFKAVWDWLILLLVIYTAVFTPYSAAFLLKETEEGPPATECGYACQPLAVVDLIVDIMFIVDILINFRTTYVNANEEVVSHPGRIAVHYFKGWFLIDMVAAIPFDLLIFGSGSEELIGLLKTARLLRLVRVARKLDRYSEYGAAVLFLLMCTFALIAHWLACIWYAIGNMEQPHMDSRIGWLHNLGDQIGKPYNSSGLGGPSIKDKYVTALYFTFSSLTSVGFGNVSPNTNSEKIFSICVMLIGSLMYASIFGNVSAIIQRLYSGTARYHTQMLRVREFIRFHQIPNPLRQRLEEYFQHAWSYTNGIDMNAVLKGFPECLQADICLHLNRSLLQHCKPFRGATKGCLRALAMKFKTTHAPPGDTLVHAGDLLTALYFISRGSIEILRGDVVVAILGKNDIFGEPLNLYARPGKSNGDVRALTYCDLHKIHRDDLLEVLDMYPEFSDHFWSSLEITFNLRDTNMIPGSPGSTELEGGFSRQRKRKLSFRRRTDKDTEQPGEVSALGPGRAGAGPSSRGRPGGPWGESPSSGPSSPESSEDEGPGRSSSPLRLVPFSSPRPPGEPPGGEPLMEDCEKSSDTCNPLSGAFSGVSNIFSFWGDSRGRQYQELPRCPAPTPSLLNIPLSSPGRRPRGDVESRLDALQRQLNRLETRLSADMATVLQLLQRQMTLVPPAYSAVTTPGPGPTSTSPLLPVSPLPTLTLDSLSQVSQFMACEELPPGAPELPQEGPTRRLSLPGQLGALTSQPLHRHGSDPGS

Row | Compound | hERG current change (%, negative = inhibition) at 10uM [%]
1 | CCOC(=O)C1CCN(S(=O)(=O)c2ccc3[nH]c(=O)ccc3c2)CC1 | -45.3
2 | Cc1ccc(Sc2ncccc2COC(=O)NC(C)C)cc1 | 4.99
3 | O=C(NCCc1nc2ccccc2[nH]1)/C(=C/c1ccco1)NC(=O)c1ccc(Br)cc1 | -69.9
4 | Cc1ccc(C2C(C(=O)c3cc4ccccc4o3)=C(O)C(=O)N2c2cc(C)on2)cc1 (stereo not drawn) | 19.3
5 | Cc1ccc(NC(=O)c2sc3nc4c(c(-c5ccco5)c3c2N)CCC4)cc1 | 11.6
6 | CCOC(=O)C1(Cc2ccccc2Cl)CCN(C(=O)c2cnccn2)CC1 | -20.2
7 | Cl.O=C(CN1CCN(C2CCCCC2)CC1)Nc1ccccc1N1CCCCC1 | -66.2
8 | CN1C(=O)/C(=C/c2ccccc2OCc2cccc(F)c2)N(C)C1=S | 6.02
9 | COc1ccccc1CN1CC(=O)N2CSC[C@H]2C1=O | 10.3
10 | COc1cccc(OCCn2cc(C=O)c3ccccc32)c1 | 15.2
11 | O=C(Nc1ccccc1N1CCCC1)c1cccc(F)c1 | 6.24
12 | c1ccc(C2=Nn3c(nnc3-c3cc(-c4ccccc4)n[nH]3)SC2)cc1 | 6.46
13 | COc1cc2c(cc1OC)C(C)NCC2.Cl (stereo not drawn) | 14.1
14 | O=P(O)(CCc1ccccn1)CN1CCOCC1 | 6.28
15 | C=CCn1c(Cc2cccs2)nnc1SCC(=O)Nc1cc(OC)cc(OC)c1 | -27.8
16 | O=C(CNC(=O)/C(=C\c1ccccc1)NC(=O)c1ccc(Br)cc1)OCc1ccccc1 | -69.1
17 | CCc1nc2c(sc3nc4c(cc32)COC(C)(C)C4)c(=O)n1CCN(CC)CC | -38.1
18 | O=C(Cn1cnc2ccccc2c1=O)Nc1cccc(-c2nnc3n2CCCCC3)c1 | 0.387
19 | O=C(Cn1cnc(S(=O)(=O)N2CCCCC2)c1)NCc1ccco1 | 8.34
20 | CS(=O)(=O)NCCSCc1c(F)cccc1Cl | 1.87
21 | Cc1ccc(CC(=O)N(C)CC(=O)N(CC(C)C)c2c(N)n(CC(C)C)c(=O)[nH]c2=O)cc1C | -2.54
22 | OCC1(CCOc2ccccc2)CCN(Cc2ccc(OC(F)F)cc2)CC1 | -79
23 | CCC1(C)Cc2c(sc3nnn(CC(=O)Nc4ccccc4C)c(=O)c23)CO1 (stereo not drawn) | -58.4

Row | Compound | hERG current change (%, negative = inhibition) at 10uM [%]
24 | O=C(CN1C(=O)NC2(CCCc3ccccc32)C1=O)NCc1cccs1 (stereo not drawn) | 6.2
25 | COc1cccc(CN2CC(C(=O)NCc3ccc(C)c(F)c3)CCC2=O)c1 (stereo not drawn) | -40.8
26 | CCC(C)(C)NC(=O)C(C(C)C)N(CC1CCCO1)C(=O)CNS(=O)(=O)c1ccccc1 (stereo not drawn) | -2.21
27 | Cc1nc2cc(-c3ccccc3)nn2c(C)c1CCC(=O)NCc1ccco1 | -37.4
28 | CCN(c1ccccc1)S(=O)(=O)c1ccc(OC)c(NC(=O)Cn2cnc3c2c(=O)n(C)c(=O)n3C)c1 | -66
29 | CC(=O)c1cccc(NC(=O)CN2CCN(S(=O)(=O)/C=C/c3ccccc3)CC2)c1 | -53.9
30 | O=C(CN(Cc1ccc(F)cc1)C(=O)CCC(=O)Nc1nccs1)NCc1ccccc1 | -35.6
31 | CCC(=O)Nc1ccc(C(=O)Nc2ccc(OC)cc2[N+](=O)[O-])cc1 | 13.7
32 | O=C(c1ccccc1)N1CN2CN(C(=O)c3ccccc3)CC([N+](=O)[O-])(C2)C1 | 21.8
33 | O=C(Nc1cccc(Cl)c1)N1CCC(CO)(CCOc2ccccc2)CC1 | -58.6
34 | O=C(NCc1cccnc1)/C(=C/c1ccc(-c2cccc(Cl)c2)o1)S(=O)(=O)c1ccccc1 | -26.2
35 | CCOC(=O)C1CCCN(S(=O)(=O)c2cccc3cccnc23)C1 (stereo not drawn) | -14.9
36 | C=CCNC(=O)c1ccc(Cl)cc1Cl | 11.8
37 | Cn1c(SCC(=O)N/N=C/C=C/c2ccccc2[N+](=O)[O-])nc2ccccc21 | -1.36
38 | Cc1ccc2c(c1)c(N=NC(N)=S)c(O)n2Cc1ccccc1 | -1.71
39 | CCc1ccc(NC(=O)c2sccc2-n2cccc2)cc1 | -7.29
40 | O=C(Cn1ncc2c([nH]c3ccccc32)c1=O)Nc1cccnc1 | 10.3
41 | O=[N+]([O-])c1ccc(N2CCOCC2)c2cccnc12 | -25
42 | CCOC(=O)C1(Cc2ccccc2)CCN(Cc2ccc3cc(NC(C)=O)ccc3n2)CC1 | -68.7
43 | CC(C)CCNC(=O)/C=C/c1ccc(Br)cc1 | 0.187
44 | COc1ccccc1C(=O)COC(=O)c1nc(Cl)ccc1Cl | -0.91
45 | CCOc1ccc(N(CC(=O)NCc2ccc(F)cc2)C(=O)c2ccco2)cc1 | -54.6
